# Tested on: TESK1
# Conditions: concentration: 1 μM,replicates: in singlicate; n = 1
# 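Further: KINOMEscan kinase panel screen.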
row,SMILES,%Inh [%]
1,OCCn1cc(-c2cnc3nnn(Cc4ccc5ncccc5c4)c3n2)cn1,0
2,CC(=O)Nc1nc2cnc(Nc3cc(NC(=O)c4cccc(CC(C)(C)C#N)c4)ccc3C)nc2s1,0
3,CCNCC(Cc1ccccc1)NC(=O)c1cc(Br)c(-c2ccnc3[nH]ccc23)s1.Cl.Cl (stereo not drawn) [GSK1383280],24
4,N#Cc1cccc(C(=O)NC2CCN(c3ccnc(Nc4ccc(F)cc4)n3)C2)c1 (stereo not drawn) [GSK1379708],13
5,CN1CCN(CCCNc2nccc(-c3c(-c4ccc(F)cc4)nn4cc(C(N)=O)ccc34)n2)CC1 [GW622475],23
6,O=C(Nc1n[nH]c2cc(-c3ccco3)ccc12)C1CC1 [SB-737447],0
7,CCOC(=O)N1CCC(n2cnc(-c3ccc(F)cc3)c2-c2ccnc(N)n2)CC1 [SB-219952],12
8,COc1cc2ncn(-c3cc(OCC4CCCCC4)c(C(N)=O)s3)c2cc1OC [GSK204559],18
9,CSc1nccc(-c2c(-c3ccc(F)cc3)ncn2CCCN2CCOCC2)n1.Cl [SB-217146],0
10,CCn1c(-c2nonc2N)nc2cncc(Br)c21 [SB-738004],19
11,Cn1ccc2ncnc(Oc3ccc(NC(=O)Nc4cccc(C(F)(F)F)c4)c(F)c3)c21,11
12,Cc1cccc(-c2nc(Nc3ccncc3)c3sccc3n2)n1 [GW869641],10
13,Cn1cc(-c2cccc3c(N)c(C(N)=O)nnc23)cn1,0
14,CCN1CCN(CCCC(=O)Nc2n[nH]c3nc(-c4ccc(O)cc4)c(Br)cc23)CC1 [SB-731579],0
15,Cn1ccc2ncnc(Oc3ccc(NC(=O)Nc4cc(C(C)(C)C)on4)c(Cl)c3)c21,0
16,Cc1n[nH]c2cc(Nc3ccnc(Nc4cccc(CN5CCOCC5)c4)n3)ccc12 [GW682569],27
17,CS(=O)(=O)c1cccc(CNc2nc(Nc3ccc4c(c3)[C@@H]3C[C@@H]4CNC3=O)ncc2C(F)(F)F)c1,0
18,Cc1ccc(C(=O)Nc2ccc(Oc3ccc4nc(NC(=O)C5CC5)cn4c3)c(F)c2)c(=O)n1-c1ccccc1,30
19,COC(=O)Nc1nc2cc(Oc3ccc(NC(=O)Nc4cc(C(F)(F)F)ccc4Cl)cc3)ccc2[nH]1.Cl [GW697465],7

row,SMILES,%Inh [%]
1,CC(C)c1nc(-c2cccc(NS(=O)(=O)c3ccccc3)c2)c(-c2ccnc(Nc3ccc4c(c3)CN(C)CC4)n2)s1 [GSK1649598],97.5
2,Cn1ccc2ncnc(Oc3ccc(NC(=O)Nc4cccc(C(F)(F)F)c4)c(Cl)c3)c21,0
3,CC(=O)Nc1ccc(-c2cc3ncnc(SCC(=O)O)c3s2)cc1,6
4,C[C@@H](Oc1cc(-n2cnc3cc(-c4cnn(C)c4)ccc32)sc1C(N)=O)c1ccccc1Cl [GSK580432],37
5,CC(C(=O)NC1CCN(c2ccnc(Nc3ccc(F)cc3)n2)C1)c1ccc(Cl)cc1 (stereo not drawn) [GSK1379713],26
6,c1ccc(Oc2ccc(Nc3ccnc4ccc(-c5ccccn5)cc34)cc2)cc1 [GW407034],29
7,COc1cc2c(Nc3ccc(NC(=O)c4ccccc4)cc3)ncnc2cc1OCCCN1CCOCC1 [GSK301329],37
8,Nc1nccc(-c2ccc3c(N)n[nH]c3c2)n1 [GSK1034945],2
9,CNC(=O)c1ccccc1Nc1nc(Nc2cccc(CS(C)(=O)=O)c2)ncc1C.O=CO [GSK1520489],64
10,C[C@@H]1CNc2c(sc3ccc4nc(-c5ccncc5)ccc4c23)C(=O)N1,0
11,CCn1c(-c2nonc2N)nc2cncc(CNC3CCNCC3)c21.Cl [SB-747651],20
12,O=C(Nc1cccc(Oc2ccc3nccn3n2)c1)Nc1cccc(C(F)(F)F)c1,11
13,Cc1ccc(Nc2ccnc(Nc3ccc4c(c3)CS(=O)(=O)C4)n2)cc1O.Cl [GW579362],53
14,O=C(Nc1cccc(C(F)(F)F)c1)c1cccc(Oc2ccc3nccn3n2)c1,7
15,NC(=O)c1ccc(-c2cc3ncnc(SCC(=O)O)c3s2)cc1,6
16,COC(=O)c1cccc(NC(=O)NC2CCN(c3ccnc(Nc4cc(OC)c(OC)c(OC)c4)n3)C2)c1 (stereo not drawn) [GSK1379767],19
17,Cc1cccc2c(-c3ccncc3)c(-c3ccc(F)cc3)nn12.Cl [GW461487],0
18,CN(c1cccc(CNc2nc(Nc3ccc4c(c3)CC(=O)N4)ncc2C(F)(F)F)c1)S(C)(=O)=O,0

# Tested on: TGFBR1
# Conditions: concentration: 1 μM,replicates: in singlicate; n = 1
row,SMILES,%Inh [%]
1,OCCn1cc(-c2cnc3nnn(Cc4ccc5ncccc5c4)c3n2)cn1,0
2,CC(=O)Nc1nc2cnc(Nc3cc(NC(=O)c4cccc(CC(C)(C)C#N)c4)ccc3C)nc2s1,9
3,CCNCC(Cc1ccccc1)NC(=O)c1cc(Br)c(-c2ccnc3[nH]ccc23)s1.Cl.Cl (stereo not drawn) [GSK1383280],0
4,N#Cc1cccc(C(=O)NC2CCN(c3ccnc(Nc4ccc(F)cc4)n3)C2)c1 (stereo not drawn) [GSK1379708],4
5,CN1CCN(CCCNc2nccc(-c3c(-c4ccc(F)cc4)nn4cc(C(N)=O)ccc34)n2)CC1 [GW622475],92.3
6,O=C(Nc1n[nH]c2cc(-c3ccco3)ccc12)C1CC1 [SB-737447],6
7,CCOC(=O)N1CCC(n2cnc(-c3ccc(F)cc3)c2-c2ccnc(N)n2)CC1 [SB-219952],23
8,COc1cc2ncn(-c3cc(OCC4CCCCC4)c(C(N)=O)s3)c2cc1OC [GSK204559],0
9,CSc1nccc(-c2c(-c3ccc(F)cc3)ncn2CCCN2CCOCC2)n1.Cl [SB-217146],0
10,CCn1c(-c2nonc2N)nc2cncc(Br)c21 [SB-738004],0
11,Cn1ccc2ncnc(Oc3ccc(NC(=O)Nc4cccc(C(F)(F)F)c4)c(F)c3)c21,0
12,Cn1cc(-c2cccc3c(N)c(C(N)=O)nnc23)cn1,0
13,CCN1CCN(CCCC(=O)Nc2n[nH]c3nc(-c4ccc(O)cc4)c(Br)cc23)CC1 [SB-731579],0
14,Cn1ccc2ncnc(Oc3ccc(NC(=O)Nc4cc(C(C)(C)C)on4)c(Cl)c3)c21,13
15,Cc1n[nH]c2cc(Nc3ccnc(Nc4cccc(CN5CCOCC5)c4)n3)ccc12 [GW682569],54
16,CS(=O)(=O)c1cccc(CNc2nc(Nc3ccc4c(c3)[C@@H]3C[C@@H]4CNC3=O)ncc2C(F)(F)F)c1,0
17,Cc1ccc(C(=O)Nc2ccc(Oc3ccc4nc(NC(=O)C5CC5)cn4c3)c(F)c2)c(=O)n1-c1ccccc1,16
18,COC(=O)Nc1nc2cc(Oc3ccc(NC(=O)Nc4cc(C(F)(F)F)ccc4Cl)cc3)ccc2[nH]1.Cl [GW697465],28

row,SMILES,%Inh [%]
1,CC(C)c1nc(-c2cccc(NS(=O)(=O)c3ccccc3)c2)c(-c2ccnc(Nc3ccc4c(c3)CN(C)CC4)n2)s1 [GSK1649598],94.1
2,Cn1ccc2ncnc(Oc3ccc(NC(=O)Nc4cccc(C(F)(F)F)c4)c(Cl)c3)c21,17
3,CC(=O)Nc1ccc(-c2cc3ncnc(SCC(=O)O)c3s2)cc1,7
4,C[C@@H](Oc1cc(-n2cnc3cc(-c4cnn(C)c4)ccc32)sc1C(N)=O)c1ccccc1Cl [GSK580432],0
5,CC(C(=O)NC1CCN(c2ccnc(Nc3ccc(F)cc3)n2)C1)c1ccc(Cl)cc1 (stereo not drawn) [GSK1379713],0
6,c1ccc(Oc2ccc(Nc3ccnc4ccc(-c5ccccn5)cc34)cc2)cc1 [GW407034],10
7,COc1cc2c(Nc3ccc(NC(=O)c4ccccc4)cc3)ncnc2cc1OCCCN1CCOCC1 [GSK301329],0
8,CNC(=O)c1ccccc1Nc1nc(Nc2cccc(CS(C)(=O)=O)c2)ncc1C.O=CO [GSK1520489],81
9,C[C@@H]1CNc2c(sc3ccc4nc(-c5ccncc5)ccc4c23)C(=O)N1,0
10,CCn1c(-c2nonc2N)nc2cncc(CNC3CCNCC3)c21.Cl [SB-747651],10
11,O=C(Nc1cccc(Oc2ccc3nccn3n2)c1)Nc1cccc(C(F)(F)F)c1,4
12,Cc1ccc(Nc2ccnc(Nc3ccc4c(c3)CS(=O)(=O)C4)n2)cc1O.Cl [GW579362],82
13,O=C(Nc1cccc(C(F)(F)F)c1)c1cccc(Oc2ccc3nccn3n2)c1,0
14,NC(=O)c1ccc(-c2cc3ncnc(SCC(=O)O)c3s2)cc1,0
15,COC(=O)c1cccc(NC(=O)NC2CCN(c3ccnc(Nc4cc(OC)c(OC)c(OC)c4)n3)C2)c1 (stereo not drawn) [GSK1379767],0
16,Cc1cccc2c(-c3ccncc3)c(-c3ccc(F)cc3)nn12.Cl [GW461487],8
17,CN(c1cccc(CNc2nc(Nc3ccc4c(c3)CC(=O)N4)ncc2C(F)(F)F)c1)S(C)(=O)=O,0
